# Experimental data as given in PubChem BioAssay (NCATS).
# Results filed as inconclusive are left out. Activity calls are given as the source filed them. Unless noted, calls follow the shape of the dose curve; as a rule, active = well fitted curve in the direction sought with a large enough effect; inconclusive = small, poorly fitted or top-dose-only effect, or another doubt; inactive = no such curve, though single readings can be large; an effect the other way counts as inactive or inconclusive.
# What was measured:
# [1] = molecular target: Lysosomal acid glucosylceramidase (Homo sapiens) (UniProt P04062); experiment: Glucocerebrosidase-p2 (AID 348; in the data active = potency below about 10 µM; also: potency is read from the fitted curve at half-maximal effect); conditions: purified GBA, blue fluorogenic substrate, 40 min
# In short: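 Normal human glucocerebrosidase (0.2 nM) with blue fluorogenic substrate (80 uM final) in citrate/phosphate pH 5.9 with 10mM sodium taurocholate, 0.01% tween-20; 40 min RT, NaOH/glycine stop; fluorescence Ex 365/Em 440; AC50 from a titration from 0.6 nM upwards.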
# [2] = AP1 Signaling Pathway (AID 357; active = well fitted curve in either direction with a large enough effect, not every such curve was filed as active;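 also: ME-180 reporter cells stimulated with EGF at its EC50 level; % is scaled to controls: 0 for no effect and ±100 for the full control effect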); conditions: ME-180 AP-1-bla reporter, EGF-induced, beta-lactamase ratio, 5 h; at 7.69 µM (top of the series) unless noted
# In short: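 Modulation of EGF-driven AP-1 transcription was assessed with a beta-lactamase reporter in ME-180 cells. Compound and EC50 EGF were co-incubated 5 hours at 37 °C before 2.5-hour CCF4 loading at room temperature and dual-emission reading.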
# [3] = NFAT Signaling Pathway (AID 444; active = well fitted curve in either direction with a large enough effect, not every such curve was filed as active;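 also: carbachol stimulus at about its EC50 of 1 µM final; % is scaled to controls: 0 for no effect and ±100 for the full control effect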); conditions: Jurkat NFAT-bla M1, carbachol, beta-lactamase ratio, 5 h; at 7.69 µM (top of the series) unless noted
# In short: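 Jurkat cells with NFAT-driven β-lactamase reporter and co-expressed M1 receptor, stimulated with carbachol (final 1 uM, ~EC50), compound titration, 5 h at 37 °C. CCF4 loaded 1 h at RT; 460/530 nm ratio gave %activity and AC50.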
# [4] = Stat Signaling Pathway (AID 446; active = well fitted curve in either direction with a large enough effect, not every such curve was filed as active;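 also: ME-180 cervical cancer cells given 40 pM IL-6 alongside compound; SIE-controlled beta-lactamase reporter measured as 460/530 nm FRET emission ratio; % is scaled to controls: 0 for no effect and ±100 for the full control effect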); conditions: ME-180 (cervical carcinoma) SIE beta-lactamase reporter, IL-6 stimulated, 5 h; at 7.69 µM (top of the series) unless noted
# In short: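 Normalization used AC90 stimulation (300 pM IL-6) and AC90 inhibition (125 nM pan-JAK inhibitor at 40 pM IL-6). The underlying signal is SIE-driven beta-lactamase in ME-180 cells after 5 h IL-6 exposure with compound.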
# [5] = molecular target: Glucocorticoid receptor (Homo sapiens) (UniProt P04150); experiment: GR-GFP Redistribution (AID 450;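 active = compounds whose dose series gives a full or clear partial fitted curve of increased nuclear translocation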; also: potency is read from the fitted curve at half-maximal effect); conditions: U2OS GR-GFP nuclear translocation, laser cytometry, 2 h
# [6] = molecular target: Glucocorticoid receptor (Homo sapiens) (UniProt P04150); experiment: GR-EFC Redistribution (AID 451; calls by dose curve; also: potency is read from the fitted curve at half-maximal effect); conditions: CHO-K1 GR-EFC translocation, beta-gal luminescence, 2 h
# In short: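 CHO-K1 cells expressing nuclear EA and GR-ED fragments of b-gal; compounds titrated up to 46 uM final, 2 h at 37 C. GR nuclear translocation read as complemented b-gal luminescence after 1 h RT detection.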
# [7] = molecular target: Mitogen-activated protein kinase 10 (Mus musculus) (UniProt Q61831); experiment: JNK3 AlphaScreen Assay (AID 530; active = well fitted curve in either direction with a large enough effect, not every such curve was filed as active;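 also: kinase came from lysate of stimulated human HepG2 cells; signal reports phosphorylation of biotinylated GST-cJun 1-79 at Ser73 with 10 µM ATP; % is scaled to controls: 0 for no effect and ±100 for the full control effect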); conditions: JNK3 lysate, c-Jun phosphorylation; series mostly up to 57.1 µM
# In short: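 Activity was read by AlphaScreen after JNK3-containing HepG2 lysate (cytokine pre-activated) phosphorylated biotinylated GST-cJun with 10 uM ATP at room temperature. Phospho-Ser73 cJun antibody with Protein-A acceptor beads provided detection.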
# [8] = molecular target: 3',5'-cyclic-AMP phosphodiesterase 4B (Homo sapiens) (UniProt Q07343); experiment: qHTS Assay for Inhibitors of PDE-IV (AID 607; active = well fitted activation curve with a large enough effect in the main read-out, with a control signal flat, not every such curve was filed as active; also: % of control where 0% means no effect); conditions: HEK293 ACTOne CNG channel cells, membrane potential fluorescence; series mostly up to 22.9 µM
# In short: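 HEK293 ACTOne cells with CNG channel (1000/well), endogenous PDE4; membrane potential dye, compounds up to 22.9 uM final. Fluorescence Ex 535/Em 590; RO 20-1724 (100 uM final) as reference.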
# [9] = molecular target: Cytochrome P450 3A4 (Homo sapiens) (UniProt P08684); experiment: qHTS Assay for Inhibitors and Substrates of Cytochrome P450 3A4 (AID 884); conditions: recombinant CYP3A4, Luciferin-PPXE luminescence; series mostly up to 57.1 µM; also: potency is read from the fitted curve at half-maximal effect; nearly all actives have a fitted effect of over 50% in size
# In short: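 Luminescent readout of luciferin produced by CYP3A4 (20 nM) dealkylation of Luciferin-PPXE, 25 uM (its KM). NADPH-driven reaction ran 60 min at RT after 10 min compound preincubation; data scaled to 57 uM ketoconazole as 100% inhibition.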
# [10] = molecular target: Cytochrome P450 3A4 (Homo sapiens) (UniProt P08684); experiment: qHTS Assay for Activators of Cytochrome P450 3A4 (AID 885); conditions: recombinant CYP3A4, Luciferin-PPXE luminescence, 60 min; series mostly up to 57.1 µM; also: nearly all actives have a fitted effect of over 65% in size
# In short: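 Human CYP3A4 dealkylates Luciferin-PPXE to luciferin, which luciferase detection converts to light. Substrate was at its KM (25uM), buffer 200mM KPO4, reaction 60 min at RT.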
# [11] = qHTS Assay for Lipid Storage Modulators (AID 1519; calls by dose curve); conditions: Drosophila S3 cells, BODIPY lipid droplet/cell ratio, laser cytometry, cells loaded with oleic acid; for activity change, negative = inhibition: at 57.5 µM (top of the series)
# In short: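 Cells seeded at 5,000 per well were treated with compounds over a concentration series and loaded with oleic acid (400 uM, as added). Lipid droplet fluorescence (488 nm excitation, 500-530 nm channel) was read by laser-scanning cytometry and normalized to 20 uM Triacsin C.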
# [12] = molecular target: Dual specificity protein kinase CLK4 (Homo sapiens) (UniProt Q9HAZ1); experiment: qHTS Assay for Inhibitors of CDC-like Kinase 4 (Kinase-Glo Assay) (AID 1770); conditions: recombinant Clk4, Kinase-Glo ATP depletion luminescence; series mostly up to 66.7 µM; also: nearly all actives have a fitted effect of over 65% in size; also: potency is read from the fitted curve at half-maximal effect
# In short: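 Substrate mix (RS peptide 100 uM, ATP 1 uM) dispensed, compound pinned in, then Clk4 added to 25 nM final. Incubated 4.5 h at RT; Kinase-Glo reagent added, luminescence read after 5 min.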
# [13] = molecular target: Dual specificity protein kinase CLK4 (Homo sapiens) (UniProt Q9HAZ1); experiment: qHTS Assay for Inhibitors of CDC-like Kinase 4 (ADP-Glo Assay) (AID 1771); conditions: recombinant CLK4, ADP-Glo luminescence; series mostly up to 80 µM; also: nearly all actives have a fitted effect of over 70% in size; also: potency is read from the fitted curve at half-maximal effect
# In short: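 ADP production was read by ADP-Glo luminescence after residual ATP depletion, following 1 h room-temperature reaction of 25 nM Clk4, 1 uM ATP and 100 uM RS peptide with MgCl2, EGTA, DTT and Triton X-100.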
# [14] = molecular target: Dual specificity protein kinase CLK4 (Homo sapiens) (UniProt Q9HAZ1); experiment: qHTS Assay for Inhibitors of CDC-like Kinase 4 (ADP-FP Assay) (AID 1795); conditions: Transcreener ADP fluorescence polarization; series mostly up to 50 µM; also: nearly all actives have a fitted effect of over 60% in size; also: potency is read from the fitted curve at half-maximal effect
# In short: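 Clk4 6.25 nM; RS peptide 100 uM; ATP 1 uM; 25 mM Tris pH 7.5, 10 mM MgCl2; 1 h reaction. ADP detected via antibody/orange tracer FP displacement; TG003 positive control.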
# [15] = molecular target: Ubiquitin carboxyl-terminal hydrolase 1 (Homo sapiens) (UniProt O94782); experiment: Inhibitors of USP1/UAF1: Pilot qHTS (AID 504865); conditions: purified USP1/UAF1, Ub-rhodamine cleavage fluorescence; series mostly up to 54.9 µM;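 also: rhodamine fluorescence freed from ubiquitin-rhodamine substrate followed over time; top concentration of the series differs between compounds; % is scaled to controls: 0 for no effect and ±100 for the full control effect; nearly all actives have a fitted effect of over 35% in size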
# In short: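 In 50mM HEPES pH 7.8 containing 0.5mM EDTA, 1mM TCEP, 0.1 mg/ml BSA and 0.01% Tween-20, 1nM USP1/UAF1 is exposed to compound for 15 min, then Ub-Rho (150nM final) is added and fluorescence is read over time.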
# [16] = molecular target: Cytochrome P450 1A2 (Homo sapiens) (UniProt P05177); experiment: p450-cyp1a2 (AID 410; calls by dose curve; also: potency is read from the fitted curve at half-maximal effect); conditions: recombinant CYP1A2, luciferin-ME demethylation, luminescence; series mostly up to 57 µM
# In short: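 Luminescent demethylation readout: Luciferin-ME (100uM, equal to Km) turned over by 20nM CYP1A2 for 60 min at room temperature after NADPH regeneration addition, following 10 min compound preincubation. Normalization used 57 uM furafylline as full inhibition.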
# [17] = molecular target: Cytochrome P450 2C19 (Homo sapiens) (UniProt P33261); experiment: qHTS Assay for Inhibitors and Substrates of Cytochrome P450 2C19 (AID 899); conditions: recombinant CYP2C19, luciferin-H EGE luminescence; series mostly up to 57.1 µM; also: potency is read from the fitted curve at half-maximal effect; nearly all actives have a fitted effect of over 60% in size
# In short: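 5 nM human CYP2C19 with 10uM Luciferin-H EGE (at KM) in 50mM KPO4, compound preincubated 10 min at 37C, then NADPH regeneration for 60 min at 37C. Luciferin read by luminescence after detection reagent; normalized to 57uM ketoconazole as full inhibition.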
# [18] = measured here: cell count channel max response
# [19] = measured here: lipid channel max response
# Sequence of Glucocorticoid receptor (Homo sapiens) (P04150 whole entry, looked up, the tested form may be a part): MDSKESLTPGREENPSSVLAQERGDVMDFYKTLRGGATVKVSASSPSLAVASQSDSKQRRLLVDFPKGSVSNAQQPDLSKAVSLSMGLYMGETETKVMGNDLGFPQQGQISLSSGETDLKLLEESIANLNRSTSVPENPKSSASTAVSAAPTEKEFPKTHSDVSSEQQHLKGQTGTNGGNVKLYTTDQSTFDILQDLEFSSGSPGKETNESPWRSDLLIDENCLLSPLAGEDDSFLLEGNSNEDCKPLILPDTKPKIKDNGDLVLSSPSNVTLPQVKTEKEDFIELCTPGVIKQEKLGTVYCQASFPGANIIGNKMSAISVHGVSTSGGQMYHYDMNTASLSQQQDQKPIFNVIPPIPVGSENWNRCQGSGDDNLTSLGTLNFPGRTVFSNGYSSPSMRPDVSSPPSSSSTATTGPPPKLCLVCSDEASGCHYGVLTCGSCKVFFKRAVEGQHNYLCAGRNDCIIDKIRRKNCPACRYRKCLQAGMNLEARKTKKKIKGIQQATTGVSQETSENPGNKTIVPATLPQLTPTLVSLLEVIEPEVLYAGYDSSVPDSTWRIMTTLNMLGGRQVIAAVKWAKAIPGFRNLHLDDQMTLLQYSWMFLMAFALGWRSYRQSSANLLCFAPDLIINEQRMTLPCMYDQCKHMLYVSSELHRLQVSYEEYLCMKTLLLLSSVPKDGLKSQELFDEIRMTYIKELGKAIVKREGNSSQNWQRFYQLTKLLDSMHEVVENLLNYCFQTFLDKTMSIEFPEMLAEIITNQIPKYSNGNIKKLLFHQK
# Sequence of Cytochrome P450 3A4 (Homo sapiens) (P08684 whole entry, looked up): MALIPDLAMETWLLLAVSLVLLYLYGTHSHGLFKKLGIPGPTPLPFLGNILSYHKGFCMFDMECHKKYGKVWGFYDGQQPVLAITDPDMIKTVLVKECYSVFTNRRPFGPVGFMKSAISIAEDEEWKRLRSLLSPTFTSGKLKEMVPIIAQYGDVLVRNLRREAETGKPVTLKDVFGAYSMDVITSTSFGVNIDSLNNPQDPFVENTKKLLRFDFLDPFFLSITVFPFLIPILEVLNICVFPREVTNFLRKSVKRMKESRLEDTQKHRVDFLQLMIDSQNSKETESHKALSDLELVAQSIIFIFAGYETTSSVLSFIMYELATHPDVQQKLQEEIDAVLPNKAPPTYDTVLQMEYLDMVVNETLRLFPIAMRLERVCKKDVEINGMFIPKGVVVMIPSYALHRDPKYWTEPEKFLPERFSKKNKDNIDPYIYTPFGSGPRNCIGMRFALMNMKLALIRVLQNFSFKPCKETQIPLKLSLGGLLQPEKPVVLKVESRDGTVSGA
# Sequence of Dual specificity protein kinase CLK4 (Homo sapiens) (Q9HAZ1 whole entry, looked up): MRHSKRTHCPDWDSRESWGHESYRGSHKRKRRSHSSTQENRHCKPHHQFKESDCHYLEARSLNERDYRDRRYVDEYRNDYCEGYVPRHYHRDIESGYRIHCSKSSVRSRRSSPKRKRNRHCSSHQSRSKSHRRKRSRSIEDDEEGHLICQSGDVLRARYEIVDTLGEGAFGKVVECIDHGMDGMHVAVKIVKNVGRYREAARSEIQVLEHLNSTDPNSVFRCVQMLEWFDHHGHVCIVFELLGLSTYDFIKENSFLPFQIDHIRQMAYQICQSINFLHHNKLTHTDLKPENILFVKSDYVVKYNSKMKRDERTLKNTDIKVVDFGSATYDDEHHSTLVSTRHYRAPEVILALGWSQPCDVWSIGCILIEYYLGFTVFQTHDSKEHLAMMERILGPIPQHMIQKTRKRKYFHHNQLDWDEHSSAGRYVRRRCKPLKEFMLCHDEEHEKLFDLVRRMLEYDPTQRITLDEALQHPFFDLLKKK
# Sequence of Ubiquitin carboxyl-terminal hydrolase 1 (Homo sapiens) (O94782 whole entry, looked up): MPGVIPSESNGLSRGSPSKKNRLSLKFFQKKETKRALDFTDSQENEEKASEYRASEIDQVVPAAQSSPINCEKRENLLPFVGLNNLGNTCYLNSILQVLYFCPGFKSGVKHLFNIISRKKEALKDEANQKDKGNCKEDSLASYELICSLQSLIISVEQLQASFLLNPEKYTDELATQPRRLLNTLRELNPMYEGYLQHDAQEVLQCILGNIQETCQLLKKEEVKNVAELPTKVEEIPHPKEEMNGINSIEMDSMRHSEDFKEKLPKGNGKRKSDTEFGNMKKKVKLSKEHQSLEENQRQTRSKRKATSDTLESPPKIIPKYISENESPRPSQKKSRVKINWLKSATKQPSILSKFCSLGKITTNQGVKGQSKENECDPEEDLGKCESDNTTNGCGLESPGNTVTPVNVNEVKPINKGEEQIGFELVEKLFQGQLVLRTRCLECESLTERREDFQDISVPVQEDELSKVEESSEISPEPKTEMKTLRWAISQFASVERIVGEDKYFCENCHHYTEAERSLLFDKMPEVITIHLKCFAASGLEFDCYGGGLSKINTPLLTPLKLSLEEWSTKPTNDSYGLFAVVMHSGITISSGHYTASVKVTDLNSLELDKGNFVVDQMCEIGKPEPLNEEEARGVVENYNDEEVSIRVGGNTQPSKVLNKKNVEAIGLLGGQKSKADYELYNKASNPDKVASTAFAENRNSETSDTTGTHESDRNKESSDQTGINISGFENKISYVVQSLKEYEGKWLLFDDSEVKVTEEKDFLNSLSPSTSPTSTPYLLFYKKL
# Sequence of Lysosomal acid glucosylceramidase (Homo sapiens) (P04062 whole entry, looked up): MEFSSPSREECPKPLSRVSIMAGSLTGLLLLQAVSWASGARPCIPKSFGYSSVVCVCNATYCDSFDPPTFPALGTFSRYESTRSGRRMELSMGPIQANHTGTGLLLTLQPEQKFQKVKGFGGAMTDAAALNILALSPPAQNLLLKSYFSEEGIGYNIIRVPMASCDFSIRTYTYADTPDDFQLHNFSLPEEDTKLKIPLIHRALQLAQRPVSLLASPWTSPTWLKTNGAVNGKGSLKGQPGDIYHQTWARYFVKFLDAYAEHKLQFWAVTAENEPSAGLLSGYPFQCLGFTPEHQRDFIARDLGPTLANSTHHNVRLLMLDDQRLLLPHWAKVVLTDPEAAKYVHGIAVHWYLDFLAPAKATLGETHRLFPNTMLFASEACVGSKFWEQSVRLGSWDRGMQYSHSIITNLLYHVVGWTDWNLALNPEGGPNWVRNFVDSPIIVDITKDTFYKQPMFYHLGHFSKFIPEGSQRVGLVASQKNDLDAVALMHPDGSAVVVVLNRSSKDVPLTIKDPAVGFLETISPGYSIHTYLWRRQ
# Sequence of Cytochrome P450 1A2 (Homo sapiens) (P05177 whole entry, looked up): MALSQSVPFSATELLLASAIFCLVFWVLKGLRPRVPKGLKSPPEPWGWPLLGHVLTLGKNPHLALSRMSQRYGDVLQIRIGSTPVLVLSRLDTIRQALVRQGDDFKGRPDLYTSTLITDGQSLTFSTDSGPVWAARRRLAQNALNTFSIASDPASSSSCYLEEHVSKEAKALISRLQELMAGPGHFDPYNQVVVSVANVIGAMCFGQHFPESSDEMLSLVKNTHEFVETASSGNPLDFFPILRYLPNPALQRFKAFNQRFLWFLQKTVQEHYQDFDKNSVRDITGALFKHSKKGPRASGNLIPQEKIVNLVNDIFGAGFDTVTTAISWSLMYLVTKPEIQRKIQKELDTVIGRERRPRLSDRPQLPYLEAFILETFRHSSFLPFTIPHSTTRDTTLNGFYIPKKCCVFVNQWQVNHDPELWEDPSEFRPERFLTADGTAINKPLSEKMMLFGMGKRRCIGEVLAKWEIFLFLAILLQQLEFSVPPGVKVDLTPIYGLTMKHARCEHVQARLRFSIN
# Sequence of 3',5'-cyclic-AMP phosphodiesterase 4B (Homo sapiens) (Q07343 whole entry, looked up): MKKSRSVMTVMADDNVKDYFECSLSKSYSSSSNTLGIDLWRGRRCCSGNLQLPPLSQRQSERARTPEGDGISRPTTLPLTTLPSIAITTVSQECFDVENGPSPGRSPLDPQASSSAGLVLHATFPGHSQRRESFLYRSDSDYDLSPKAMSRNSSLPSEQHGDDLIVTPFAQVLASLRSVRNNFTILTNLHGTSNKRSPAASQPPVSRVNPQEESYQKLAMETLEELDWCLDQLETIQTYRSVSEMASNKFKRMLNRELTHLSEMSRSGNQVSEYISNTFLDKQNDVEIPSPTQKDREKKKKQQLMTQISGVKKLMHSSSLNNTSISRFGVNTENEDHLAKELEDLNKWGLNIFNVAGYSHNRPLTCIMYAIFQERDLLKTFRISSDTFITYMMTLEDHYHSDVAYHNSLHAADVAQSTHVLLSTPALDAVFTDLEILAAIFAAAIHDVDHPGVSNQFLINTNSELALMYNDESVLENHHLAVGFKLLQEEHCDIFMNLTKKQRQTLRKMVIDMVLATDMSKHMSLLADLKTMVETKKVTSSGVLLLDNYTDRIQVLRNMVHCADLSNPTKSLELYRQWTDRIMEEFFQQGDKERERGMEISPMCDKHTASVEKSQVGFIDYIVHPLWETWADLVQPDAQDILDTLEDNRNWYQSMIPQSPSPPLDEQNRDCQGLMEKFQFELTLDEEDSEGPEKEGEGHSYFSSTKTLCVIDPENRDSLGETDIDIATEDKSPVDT
# Sequence of Cytochrome P450 2C19 (Homo sapiens) (P33261 whole entry, looked up): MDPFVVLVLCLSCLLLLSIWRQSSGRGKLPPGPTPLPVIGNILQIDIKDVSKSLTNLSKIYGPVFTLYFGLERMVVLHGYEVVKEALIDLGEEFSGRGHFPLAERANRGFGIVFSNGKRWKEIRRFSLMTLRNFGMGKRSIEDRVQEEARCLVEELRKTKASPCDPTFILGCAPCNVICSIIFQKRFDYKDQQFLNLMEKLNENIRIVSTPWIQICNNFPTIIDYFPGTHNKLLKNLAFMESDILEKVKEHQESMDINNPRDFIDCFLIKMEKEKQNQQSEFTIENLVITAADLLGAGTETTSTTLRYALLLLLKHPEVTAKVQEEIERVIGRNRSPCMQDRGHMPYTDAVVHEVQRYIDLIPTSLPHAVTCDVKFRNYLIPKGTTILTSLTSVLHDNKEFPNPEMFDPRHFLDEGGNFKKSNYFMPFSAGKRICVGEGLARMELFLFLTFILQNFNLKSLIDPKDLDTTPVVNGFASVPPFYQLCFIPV
Compound,Potency [1],"activity change, negative = inhibition [2]","activity change, negative = inhibition [3]","activity, negative = inhibition [4]",Potency [5],Potency [6],Potency [7],Potency [8],Potency [9],Potency [10],"activity change, negative = inhibition [11]","max response [11, 18] [%]","max response [11, 19] [%]",Potency [12],Potency [13],Potency [14],Potency [15],Potency [16],Potency [17]
COc1ccccc1-c1cncnc1N1CCN(C)CC1,> 11.4 µM (inactive),3.96% (inactive),-14.4% (inactive),4.86% (inactive),> 46 µM (inactive),> 46 µM (inactive),inactive,inactive,2.51 µM (active),inactive,3.21% (inactive),28,29.7,inactive,inactive,inactive,inactive,–,–
COc1ccccc1-c1ccc2ncnc(NCc3ccccc3)c2c1,> 11.4 µM (inactive),-25.6% (inactive),0.253% (inactive),-8.43% (inactive),> 46 µM (inactive),> 46 µM (inactive),inactive,–,–,inactive,-15.2% (inactive),-12.6,-27.8,3.98 µM (active),6.31 µM (active),2.82 µM (active),inactive,2 µM (active),3.98 µM (active)
